Screens deposited in PubChem BioAssay by several laboratories.
This is a sample that favours compounds with a hit; in the whole collection about 3.4% have one here.
14-3-3 Bad inh: disrupts binding of bovine 14-3-3 zeta to phospho-Bad peptide; P63103; TR-FRET 14-3-3zeta/Dy647-pBad peptide displacement, 1 h; inhibition, % at 21.7 µM; hit rate 0.71% among 220,000; AID 781;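 active = inhibition above about 70%, limit read from the data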;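 also: 0% = full 14-3-3 plus peptide FRET controls and 100% = background without 14-3-3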
Target sequence (P63103 whole entry, looked up): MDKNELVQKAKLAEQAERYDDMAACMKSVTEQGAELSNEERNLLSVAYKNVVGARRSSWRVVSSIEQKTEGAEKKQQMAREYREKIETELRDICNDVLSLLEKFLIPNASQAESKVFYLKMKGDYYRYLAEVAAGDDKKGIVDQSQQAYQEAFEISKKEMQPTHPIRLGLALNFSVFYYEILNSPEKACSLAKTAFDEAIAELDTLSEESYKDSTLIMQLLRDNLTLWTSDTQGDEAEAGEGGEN
Mcl1 Bid PPI: Mcl-1/Bid interaction inhibition; Q07820; TR-FRET Mcl-1/Bid-Dy647 peptide binding, 1536-well; inhibition, % at 21.7 µM; hit rate 0.97% among 220,000;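 active = compounds that cut the binding signal by more than half at the single screening dose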;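 also: His-tagged Mcl-1 with europium anti-His antibody binding Bid BH3 peptide; 0% = Mcl-1 plus peptide wells and 100% = peptide-only wells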
Target sequence (Q07820 whole entry, looked up): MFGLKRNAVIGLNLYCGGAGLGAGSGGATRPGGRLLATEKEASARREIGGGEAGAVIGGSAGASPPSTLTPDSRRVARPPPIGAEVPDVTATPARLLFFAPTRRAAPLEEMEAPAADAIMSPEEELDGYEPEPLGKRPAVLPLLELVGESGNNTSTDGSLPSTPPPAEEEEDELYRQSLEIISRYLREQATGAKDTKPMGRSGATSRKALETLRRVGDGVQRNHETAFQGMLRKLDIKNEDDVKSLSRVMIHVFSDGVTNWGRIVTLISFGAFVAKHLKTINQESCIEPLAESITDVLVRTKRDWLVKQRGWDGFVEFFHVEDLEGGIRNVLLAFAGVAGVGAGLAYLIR
Bim-Mcl-1: human Bim-Mcl-1 interaction inhibition. inhibition, % at 10 µM. AID 1009. Q07820. hit rate 0.1% among 190,000. Bead-based flow cytometry, Bim peptide-Mcl-1 binding; in the data active = inhibition above about 40%;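 also: 0% = no compound tracer wells and 100% = peptide blocker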
Mcl1-Noxa inh: disrupts binding of human Mcl-1 to Noxa peptide; Q07820; TR-FRET Mcl-1/Noxa peptide binding, 2 h; inhibition, % at 21.7 µM; hit rate 1.5% among 220,000; AID 1022;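 active = compounds that cut the protein-peptide binding signal by more than 50% relative to plate controls in a single-dose test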;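 also: His-tagged Mcl-1 with rhodamine Noxa BH3 peptide and terbium anti-His antibody; 0% = Mcl-1 plus Noxa peptide wells and 100% = peptide-only wells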
p47phox inh: inhibitors of human p47phox binding; P14598; p47phox/p22phox peptide binding, fluorescence polarization, 2 h; inhibition, % at 24.7 µM; hit rate 0.53% among 220,000;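 also: 0% = p47phox with labelled peptide and 100% = labelled peptide alone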
eIF4E 4G PPI: inhibitors of eIF4E and eIF4G interaction in translation initiation. hit rate 0.37% among 220,000. AID 782. TR-FRET eIF4E-eIF4GI(517-606) binding, 2 h. P63073+Q04637. inhibition, % at 21.7 µM;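 also: 0% = full FRET control wells and 100% = background wells lacking eIF4GI fragment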
Starred values were filed as active, the others as inactive; / = not tested or not shown; ! = not confirmed by another sample; [ ] = remark or other dose.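 The calls were made as follows, unless noted: active = inhibition above about 30% (limit read from the data); inactive = the rest.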

SMILES	14-3-3 Bad inh	Mcl1 Bid PPI	Bim-Mcl-1	Mcl1-Noxa inh	p47phox inh	eIF4E 4G PPI
CCN(CC)CCn1c2ccc(F)cc2c2nc(C)sc21	27	53*	9	42	-10	1
Cc1cc(=O)oc2cc(OCc3ccc(C(=O)OCC(=O)NC4CCS(=O)(=O)C4)cc3)ccc12 (stereo not given)	30	-24	/	10	-61	7
O=C(N/N=C/c1ccc(-c2ccc(S(=O)(=O)Nc3ncccn3)cc2)o1)c1cc2ccccc2cc1O	6	51*	4	106*	-103	-13
O=C(CCSc1ccc(Cl)cc1)Nc1cccnc1	-9	-4	1	23	-8	0
CCC(=O)Oc1ccc2c(=O)c(-c3ccc4ccccc4n3)c(CC)oc2c1C	20	-20	-6	82*	-17	14
Cc1cccc(NC(=S)NCCc2ccc3c(c2)OCCO3)c1C	-13	-38	-2	9	0	-5
CS(=O)(=O)c1cc([N+](=O)[O-])c(Sc2nc3ccccc3[nH]2)c([N+](=O)[O-])c1	87*	-35	2	45	1	-6
CCC(C)NCCCOc1ccc(Cl)cc1C(C)(C)C (stereo not given)	59	35	/	31	-3	6
CCCCCCOC(=O)C(C#N)c1nc2ccccc2nc1N1CCCCC1 (stereo not given)	5	-6	3	-1	-27	-14
COc1cccc2cc(C(=O)NNC(=O)c3ccc(Br)cc3)c(=O)oc12	59	28	1	64*	37*	14
COc1ccccc1C(=O)N/N=C/c1cnc2ccccc2n1	-1	-25	-5	10	-9	-4
C=CCC(CC(O)COCCC)C(=O)NNC(=S)Nc1ccccc1 (stereo not given)	-7	-85	/	-14	24	0
COc1cc(C#N)ccc1OCC(=O)Nc1cccc(S(=O)(=O)N2CCCC2)c1	-5	-24	-3	9	-1	0
OC(COCC1COc2ccccc2O1)CN1CCN(c2ccccc2F)CC1 (stereo not given)	89*	25	0	28	5	8
COc1ccc(/C=N/Nc2ccc([N+](=O)[O-])cc2)cc1Cn1cc([N+](=O)[O-])cn1	-12	58*	-4	72*	-28	-6
CCOC(=O)CC1C(=O)NCCN1C(=O)Nc1ccc(Cl)cc1 (stereo not given)	73*[fluorescence artefact?]	2	0	18	-7	3
O=[N+]([O-])c1cc(C(F)(F)F)cc([N+](=O)[O-])c1Sc1n[nH]c(C(F)(F)F)n1	-4	0	/	6	-12	3
Cc1ccc(S(=O)(=O)N2CCCCC2)cc1NC(=O)COc1ccccc1F	-16	-8	1	14	-5	2
C=CCn1c(SCC(=O)O)nnc1-c1cccc(Cl)c1	27	-42	2	70*	-1	10
CCCCCCCCCCCCCCCC[n+]1cccc2ccccc21	97*[fluorescence artefact?]	91*	0	89*	101*	92*[fluorescence artefact?]
CC(C)C(C(=O)N1CCN(C(=O)OC(C)(C)C)CC1)n1cc(-c2cn([C@@H](C)C(=O)N3CCN(C(=O)OC(C)(C)C)CC3)nn2)nn1 (stereo not given in full)	-3	-37	/	0	-3	2
COC(=O)c1c(C)[nH]c(C(=O)/C=C/c2ccccc2F)c1C	4	-12	/	16	-12	1
Cc1cccc(Oc2ncnc3onc(C)c23)c1C	85*[fluorescence artefact?]	4	-3	-11	5	-3
COC(=O)N1CCN(c2ccc(OC)cc2)CC1	9	-10	-3	11	3	3
CC(C)NC(=O)c1ccc2c(c1)S(=O)(=O)c1ccccc1C2=O	-5	-14	-4	4	-10	-4
SMILES	14-3-3 Bad inh	Mcl1 Bid PPI	Bim-Mcl-1	Mcl1-Noxa inh	p47phox inh	eIF4E 4G PPI
FC(F)(F)c1ccc(N2CCOCC2)c(NC2=NCCCCC2)c1	82*	15	-2	12	9	-2
O=S(=O)(c1cc(Cl)ccc1Cl)n1ccnc1	8	-6	2	-6	147*	-2
CCOC(=O)c1ccccc1-c1cn2cc(Cl)ccc2n1	-7	-45	-1	21	2	0
O=C(NC(NC(=S)Nc1ccccc1C(=O)O)C(Cl)(Cl)Cl)c1cccc([N+](=O)[O-])c1 (stereo not given)	73*	13	0	20	-3	14
Cn1c(=O)c([N+](=O)[O-])c(NCC2CCCO2)c2ccccc21 (stereo not given)	0	10	/	20	1	-4
COc1ccc(CCN(C)C(=O)CSc2nnnn2C)cc1OC	-11	-15	0	10	4	-2
NNC(=O)Cn1c(-c2ccccc2)cc(=O)n2ncnc12	2	-38	/	-17	-10	2
COc1ccccc1N(CC(=O)NCc1ccccc1)C(=O)CCC(=O)Nc1ccccn1	3	0	-16	1	5	0
COc1ccc(-c2ccc(-c3nc4c(c(=O)[nH]c(=O)n4Cc4ccccc4)n3C)o2)c([N+](=O)[O-])c1	51	22	-3	40	55*	7
C/C(=N\S(=O)(=O)c1ccc(C)cc1)N(C)C	11	-17	/	-4	2	-6
COc1cccc(-c2noc(-c3ccc(Br)o3)n2)c1	4	-20	-1	6	-12	-2
COc1ccc(CN2CCN(C3CCOCC3)CC2CCO)c(C)c1C (stereo not given)	-4	-43	-1	-3	-4	0
Cc1nc(C)c(C(=O)Nc2nc3c(C)cccc3s2)o1	8	-19	0	91*	-6	12
CCc1nc2sc3c(O)cc(=O)[nH]c3c2cc1C	-14	-27	-4	16	-13	0
CCOC(=O)c1c(-c2ccc(C)o2)csc1NC(=O)CSc1nncs1	-17	-23	-2	24	-32	3
CC(=O)OCC(OC(C)=O)C(OC(C)=O)C(OC(C)=O)C(=O)Nc1cccc(C)c1 (stereo not given)	5	-9	/	2	-11	13
COc1ccc2nc(N=Nc3c(O)ccc4ccccc34)sc2c1	23	29	-2	2	34*	-8
O=C(CCS(=O)(=O)c1ccc(Br)cc1)Nc1cc(F)ccc1F	-7	-35	-3	8	-9	17
COc1ccc(N=Nc2ccc(O)c3ncccc23)cc1	3	73*	/	-2	6	-12
Cc1csc(CCc2nc(C)cs2)n1	2	100*	-5	-10	-4	2
CCOC(=O)c1snc(-c2ccc(F)cc2)c1N	0	-18	66*	-9	-6	3
Nc1nc(=S)c2ncn(C3OC(CO)C(O)C3O)c2[nH]1 (stereo not given)	60	-119	/	89*	-32	17
N=c1n(Cc2ccccc2)c2ccccc2n1CC(O)COc1ccccc1 (stereo not given)	10	64*	1	19	-8	1
CCCN(CCC)Cc1cc(=O)oc2cc3c(cc12)CCC3	-5	-4	/	16	-8	4
CCc1ccc2c(CN(CC)Cc3nc4ccccc4c(=O)[nH]3)cc(=O)oc2c1	-3	90*	-1	-1	4	2
O=[N+]([O-])c1cc(/C=N\Nc2nc(-c3ccccc3)cs2)ccc1O	-15	-38	0	20	-7	-4
